PTHR1 agonist: qHTS for PTHR1 Agonists: Primary Screen; Parathyroid hormone/parathyroid hormone-related peptide receptor (Homo sapiens), Q03431; Potency, µM (doses to about 115 µM), most hits filed as activators; actives 0.075% (n = 410,000); AID 743266, 2014; HEK293 GP2 PTHR1 cells, GloSensor cAMP luminescence, 1 h; also: nearly all actives have a fitted effect of over 55% in size
Target sequence (Q03431 whole entry, looked up): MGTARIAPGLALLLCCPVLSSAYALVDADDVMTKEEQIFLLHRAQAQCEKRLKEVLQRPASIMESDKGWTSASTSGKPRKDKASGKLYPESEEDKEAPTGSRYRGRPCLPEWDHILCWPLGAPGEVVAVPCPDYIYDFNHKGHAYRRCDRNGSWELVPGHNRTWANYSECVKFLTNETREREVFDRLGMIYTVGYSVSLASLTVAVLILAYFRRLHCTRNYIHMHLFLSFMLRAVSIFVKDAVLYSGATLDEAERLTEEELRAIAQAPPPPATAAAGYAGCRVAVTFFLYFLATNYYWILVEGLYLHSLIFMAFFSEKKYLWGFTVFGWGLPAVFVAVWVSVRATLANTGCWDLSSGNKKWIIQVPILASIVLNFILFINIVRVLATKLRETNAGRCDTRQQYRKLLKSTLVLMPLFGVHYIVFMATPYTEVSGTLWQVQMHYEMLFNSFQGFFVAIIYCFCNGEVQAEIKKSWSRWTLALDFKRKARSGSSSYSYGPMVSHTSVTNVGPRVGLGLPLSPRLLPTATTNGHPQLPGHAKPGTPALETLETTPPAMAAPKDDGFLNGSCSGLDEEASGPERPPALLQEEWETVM
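HEK-293-derived GP2 cells expressing PTHR1 and a GloSensor cAMP reporter, 3,000/well, plated overnight, given luciferin plus IBMX (each 0.5 mM as added) for 1 h at 37 °C, then compound for 1 h at 37 °C. Luminescence was read after 15 min at room temperature.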
GLP-1R agonist: qHTS of GLP-1 Receptor Agonists; Potency, µM (titrated, usually from 45.6 µM), hits mostly activators; HEK293 GLP-1R CRE-luciferase, luminescence, 4-6 h; cells express a hypersensitive GLP-1R form; actives 0.007% (n = 380,000)
HEK293 tox: qHTS of GLP-1 Receptor Inverse Agonists: Cytotox Screen. HEK293 cAMP-luciferase reporter cells, luminescence, 24 h. Potency, µM (top dose mostly 38.3 µM), most hits filed as inhibitors. actives 0.13% (n = 410,000). AID 624418, 2012;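 also: loss of luciferase light is scored as toxicity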
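To flag toxic compounds, the library was rerun on cells for 24 hr at 37 deg C and 5% CO2. Viability-linked luminescence was captured 12 min after adding luciferase detection reagent.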
Pin1 inhibitor: qHTS Assay to Find Inhibitors of Pin1 | Peptidyl-prolyl cis-trans isomerase NIMA-interacting 1 (Homo sapiens), Q13526 | Pin1 FP peptide displacement, HiFluor488, 10 min | Potency, µM (series often up to 115 µM), hits mostly inhibitors | actives 0.009% (n = 390,000) | AID 504891, 2011; active = well fitted inhibition curve with a large enough effect in the polarisation, with a control signal flat, not every such curve was filed as active; inconclusive = small, poorly fitted or top-dose-only effect, or effect the other way, or a change in a side signal; inactive = no such curve, though single readings can be large or run the other way; the % refers to the polarisation
Target sequence (Q13526 whole entry, looked up): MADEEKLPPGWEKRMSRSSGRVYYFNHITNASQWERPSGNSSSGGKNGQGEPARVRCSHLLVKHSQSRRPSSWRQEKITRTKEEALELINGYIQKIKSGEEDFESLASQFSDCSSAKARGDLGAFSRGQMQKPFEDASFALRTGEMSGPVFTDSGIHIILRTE
miR-21 act: qHTS Assay for Modulators of miRNAs and/orActivators of miR-21 | HeLa miR-21 FLuc reporter, luciferase, 48 h | Potency, µM (titrated, usually from 38.3 µM), usual class: activators | 340,000 tested, under 10 active | AID 2288, 2010;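 also: miR-21 action dims this reporter so a rising signal means less miR-21 action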
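HeLa cells stably expressing CMV-driven firefly luciferase with a downstream miR-21 binding sequence, endogenously expressing miR-21, were treated with titrations (up to about 40uM final) for 48 hours at 37 degree Celsius. Luciferase luminescence was read after lysis.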
GLP-1R inv ag: qHTS of GLP-1 Receptor Inverse Agonists (Inhibition Mode); HEK293 GLP-1R CRE-luciferase, luminescence, 24 h; GLP-1R form is constitutively active; Potency, µM (doses to about 38.3 µM), actives largely listed as inhibitors; actives 1.6% (n = 410,000); also: nearly all actives have a fitted effect of over 55% in size
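Using stably transfected HEK293 (constitutively active GLP-1R, cAMP-luciferase reporter), compounds were incubated 24 hr and luciferase measured by luminescence.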
Large screens that a line does not name were inactive. In the library only some 1.7% were active in any assay of this set; here they are far more common. Unless noted, calls follow the shape of the dose curve; as a rule, active = well fitted curve in the direction sought with a large enough effect; inconclusive = small, poorly fitted or top-dose-only effect, or another doubt; inactive = no such curve, though single readings can be large; an effect the other way counts as inactive or inconclusive.

Cc1ccc(C(C#N)c2ccc(C(=O)c3ccc(F)cc3)cc2)cc1 (stereo not given)	GLP-1R inv ag 11.2µM
Cc1ccc(/C=C/C(O)=C2/C(=O)N(C)C3(C)CC2c2ccccc2O3)cc1 (stereo not given)	miR-21 act inconclusive, GLP-1R inv ag 2.2µM
CC1=C(c2ccc(F)cc2)S(=O)(=O)N=C1N1CCC(C(=O)NCCc2cccc(C)c2)CC1	none (no result: GLP-1R agonist)
CCc1ccc2nc(N(Cc3cccnc3)C(=O)Cc3ccccc3)sc2c1	none (no result: GLP-1R agonist)
COc1ccc(OC)c(-c2nnc3n2N=C(c2c(OC)cccc2OC)CS3)c1	none (no result: PTHR1 agonist, GLP-1R agonist, HEK293 tox, miR-21 act, GLP-1R inv ag)
O=C(CNc1ccc(C(F)(F)F)cc1)Nc1cccc(S(=O)(=O)N2CCCCC2)c1	GLP-1R inv ag 3.98µM (no result: Pin1 inhibitor, miR-21 act)
CCN1CCN(c2cc(C)c3cc(NC(=S)N4CCOCC4)ccc3n2)CC1	HEK293 tox inconclusive, GLP-1R inv ag inconclusive
CN(CC(=O)Nc1c(Cl)cccc1Cl)C(=O)C1CSC2(C)CCC(=O)N12 (stereo not given)	none (no result: miR-21 act)
CC(OC(=O)C1CCN(c2ccc(C(F)(F)F)cn2)CC1)C(=O)c1ccccc1 (stereo not given)	GLP-1R inv ag inconclusive (no result: miR-21 act)
CCN1C(=O)c2ccccc2C1Nc1cccc(OCCN2CCCCC2)c1 (stereo not given)	none (no result: PTHR1 agonist, HEK293 tox, Pin1 inhibitor, miR-21 act, GLP-1R inv ag)
COC(=O)c1ccc(NC(=S)NC2CCc3ccccc32)cc1 (stereo not given)	HEK293 tox inconclusive, GLP-1R inv ag 10µM
COc1ccc(OC)c(N(CC(=O)Nc2cccnc2)S(=O)(=O)c2ccc(C)cc2)c1	none
CCC(C)NC(=S)Nc1ccc2nc(N3CCN(CC)CC3)cc(C)c2c1 (stereo not given)	HEK293 tox inconclusive, GLP-1R inv ag 3.5µM
Cc1ccc(C(C)C)cc1-n1nnc(-c2cccc(Cc3ccc4ccccc4c3)c2)c1C(C)O (stereo not given)	GLP-1R inv ag 3.55µM (no result: Pin1 inhibitor, miR-21 act)
Cc1cc(C)nc(OC(C(=O)O)C(OCCc2ccccc2)(c2ccc(F)cc2)c2ccc(F)cc2)n1 (stereo not given)	GLP-1R inv ag 10µM
CC(=O)NC1CCN(c2nc(-c3ccc(Br)cc3)cs2)CC1	none (no result: PTHR1 agonist, GLP-1R agonist, HEK293 tox, miR-21 act, GLP-1R inv ag)
CC(C)(C)c1ccc(S(=O)(=O)N2CCN(c3nc(-c4ccccc4)nc4ccccc34)CC2)cc1	none (no result: PTHR1 agonist, GLP-1R agonist, HEK293 tox, miR-21 act, GLP-1R inv ag)
COc1cc(/C=C2/SC(=S)N(Cc3ccccc3)C2=O)ccc1O	HEK293 tox inconclusive, GLP-1R inv ag inconclusive
CC1(C(=O)NCc2cccc3ccccc23)CCN1Cc1ccccc1OC(F)F (stereo not given)	GLP-1R inv ag 13µM (no result: Pin1 inhibitor, miR-21 act)
O=c1c2ccccc2nc(-c2ccc(Cl)cc2)n1CCCCOc1ccc(F)cc1	none (no result: GLP-1R agonist)
O=C(c1cccc(Cl)c1)N1CCN(Cc2ccc3c(c2)OCO3)CC1	GLP-1R inv ag inconclusive
CCN(CC(=O)Nc1ccccc1C(F)(F)F)C(=O)C1CSC2(C)CCC(=O)N12 (stereo not given)	GLP-1R inv ag 11µM (no result: miR-21 act)
CCCN1CCN(C(=S)Nc2ccc3nc(N4CCN(CC)CC4)cc(C)c3c2)CC1	HEK293 tox 3.2µM, GLP-1R inv ag 4µM
CCCNC(=S)Nc1cc2oc3ccccc3c2cc1OC	GLP-1R inv ag 8.9µM
Cc1ccc(Nc2nc(NCc3ccco3)nc3nccnc23)c(C)c1	none (no result: PTHR1 agonist, GLP-1R agonist, HEK293 tox, miR-21 act, GLP-1R inv ag)
Cc1ccc(C)c(NC(=O)CCCN2C(=O)C(c3ccccc3)Oc3cccnc32)c1 (stereo not given)	none
FC(F)(F)COc1nc(N2CCOCC2)nc(N(c2ccccc2)c2ccccc2)n1	Pin1 inhibitor inconclusive, GLP-1R inv ag inconclusive
O=c1c2c([nH]n1-c1ccccc1)C[C@@H](C1CCCCC1)O[C@H]2c1ccc(F)cc1	GLP-1R inv ag 2.24µM (no result: Pin1 inhibitor, miR-21 act)
O=C1/C(=C\c2ccc(O)c(O)c2)SC(=S)N1Cc1ccccc1	HEK293 tox 10µM, Pin1 inhibitor inconclusive, GLP-1R inv ag inconclusive
COc1cc(OC)c2c(c1)C(=O)OC2c1cc(OC)c(OC)cc1C (stereo not given)	none (no result: PTHR1 agonist, GLP-1R agonist, HEK293 tox, miR-21 act, GLP-1R inv ag)
CC(=NNC(=S)N(Cc1ccccn1)Cc1ccccn1)c1cnccn1	HEK293 tox 4.47µM, GLP-1R inv ag inconclusive (no result: miR-21 act)
CC(=O)Nc1cccc(NC(=O)CSc2cn(CC(=O)N3CCCCCC3)c3ccccc23)c1	none (no result: GLP-1R agonist)
COc1ccc(-n2nc(C(=O)NCCc3ccc(OC)c(OC)c3)c3c4ccccc4n(C)c3c2=O)cc1	none (no result: GLP-1R agonist)
CCCn1c(=O)n(-c2ccccc2)c(=O)c2sc3ccccc3c21	none
O=C(CN1CCN(Cc2ccc3c(c2)OCO3)CC1)N1CCc2[nH]c3ccc(F)cc3c2C1	GLP-1R inv ag 8.9µM
Cc1c(N=C/C=C2\N(C)c3ccccc3C2(C)C)c(=O)n(-c2ccccc2)n1C	HEK293 tox 2.2µM, GLP-1R inv ag inconclusive
CC(C)n1c(Nc2ccccc2)nc2ccccc21	GLP-1R inv ag 11µM
Cc1ccc(C)c(NC(=S)c2ccc3ccccc3n2)c1	HEK293 tox 2.82µM, GLP-1R inv ag 5.62µM
CCOc1ccc(NC(=O)CN(C)S(=O)(=O)c2ccc3[nH]c4c(c3c2)CCCC4)cc1	GLP-1R inv ag 11.2µM (no result: GLP-1R agonist)
O=C1/C(=C/c2ccccc2)SC(=S)N1CCCC(=O)N1CCCCC1CCO (stereo not given)	miR-21 act inconclusive, GLP-1R inv ag 5.01µM
Cc1ccc(Cn2c(C(C)Nc3nc(-c4ccc(F)cc4)cs3)nc3cc(C(F)(F)F)ccc32)cc1 (stereo not given)	GLP-1R inv ag 10µM (no result: miR-21 act)
O=[N+]([O-])c1ccc(CN2CCOCCOCCN(Cc3ccc([N+](=O)[O-])cc3)CCOCC2)cc1	GLP-1R inv ag 10µM
O=C1/C(=C/c2ccc(Cl)cc2)SC(=S)N1CCC(=O)N1CCCCC1CCO (stereo not given)	HEK293 tox inconclusive, GLP-1R inv ag inconclusive
O=c1[nH][nH]c2c1[C@H](c1ccc(F)cc1)O[C@H](C1CCCCC1)C2	GLP-1R inv ag 2.82µM (no result: Pin1 inhibitor, miR-21 act)
CCOc1cc(-c2ccc(OC(=O)c3ccc(Cl)cc3)c(OC)c2)cc(=O)c2c(C)oc(C)c12	none (no result: GLP-1R agonist)
O=C(Nc1ccccc1N1CCCCC1)C1CCN(S(=O)(=O)c2ccccc2C(F)(F)F)CC1	GLP-1R inv ag 7.94µM (no result: miR-21 act)

Source: PubChem BioAssay
